Measured values from the supplement of paper PMC3334620.
Whole data set: some 33,000 sequences, median “E-score (-0.5 to 0.5)” near -0.035, cut for the highest 2% near 0.35. The list comes from a sample in which the highest values are over-represented; it also holds similar and randomly drawn sequences.

biological target: T1, Pdr3 (UniProt P33200); assay: PBM E-score (8-mer binding enrichment) (E-score (-0.5 to 0.5)); higher = stronger / more preferred TF binding; details: protein concentration: 200 nM; construct: GST-full length
T1 sequence: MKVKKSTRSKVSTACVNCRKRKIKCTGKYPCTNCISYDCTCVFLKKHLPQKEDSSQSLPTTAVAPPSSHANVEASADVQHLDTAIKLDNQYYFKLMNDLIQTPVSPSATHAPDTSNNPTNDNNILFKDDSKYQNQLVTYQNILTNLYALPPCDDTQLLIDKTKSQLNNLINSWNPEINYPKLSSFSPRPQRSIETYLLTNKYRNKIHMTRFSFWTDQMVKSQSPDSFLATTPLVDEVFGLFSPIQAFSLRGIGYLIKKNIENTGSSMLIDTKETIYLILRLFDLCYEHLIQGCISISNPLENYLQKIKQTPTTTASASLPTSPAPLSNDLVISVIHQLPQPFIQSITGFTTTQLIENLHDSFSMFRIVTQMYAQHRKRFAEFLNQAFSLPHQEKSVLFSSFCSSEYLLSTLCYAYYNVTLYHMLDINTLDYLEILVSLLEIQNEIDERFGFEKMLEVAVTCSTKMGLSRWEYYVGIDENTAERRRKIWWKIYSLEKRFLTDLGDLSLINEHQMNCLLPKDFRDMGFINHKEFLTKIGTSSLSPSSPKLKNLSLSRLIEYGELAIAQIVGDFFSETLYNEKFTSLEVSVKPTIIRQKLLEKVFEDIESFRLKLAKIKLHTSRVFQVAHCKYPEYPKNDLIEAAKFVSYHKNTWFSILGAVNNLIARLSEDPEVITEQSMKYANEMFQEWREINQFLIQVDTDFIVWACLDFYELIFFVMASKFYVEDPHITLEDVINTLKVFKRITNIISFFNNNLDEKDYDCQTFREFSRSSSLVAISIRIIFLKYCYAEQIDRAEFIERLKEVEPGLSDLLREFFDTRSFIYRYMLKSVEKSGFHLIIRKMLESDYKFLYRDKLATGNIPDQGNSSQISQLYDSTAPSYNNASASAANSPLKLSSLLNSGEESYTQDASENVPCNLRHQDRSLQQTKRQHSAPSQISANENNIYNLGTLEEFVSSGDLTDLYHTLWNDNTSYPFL
How it was run: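 Masliner-normalised scans of fluorescent anti-GST signal were the basis for scoring. That signal came from GST-tagged yeast transcription factors applied at about 100-200 nM to double-stranded universal all-10-mer Agilent arrays on fresh or once-stripped slides. Each ungapped eight-base word, pooled with its reverse complement, received an E-score from the Universal PBM Analysis Suite.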

Row | Sequence | PBM E-score
1 | ACGGAGAC | 0.321
2 | CATGAAGC | 0.058
3 | CTAGAAAG | -0.189
4 | GGTTTCGA | 0.134
5 | GTGGTTCA | 0.0321
6 | AGGAGCGA | -0.199
7 | GCCGGGCC | 0.12
8 | ATTCCGGA | 0.481
9 | CCTGTAGC | -0.282
10 | GAACCCCA | 0.211
11 | ACTTTCCC | 0.0862
12 | CAGACCCG | 0.279
13 | ACGCCTGA | -0.148
14 | ATAAGCAG | -0.127
15 | ACGGCCTA | 0.131
16 | CGCGGCGA | 0.374
17 | CGACCGGC | 0.161
18 | AGGAACTC | 0.0544
19 | AAACCCGC | 0.258
20 | CCGGTCCC | 0.312
21 | CTACGGAA | 0.407
22 | CGGGCCCG | 0.44
23 | CTACAAAG | -0.116
24 | CATCCGCG | 0.359
25 | CGGAAAAG | 0.415
26 | CGGGTTCA | 0.304

Row | Sequence | PBM E-score
27 | CCGCCCCC | 0.0913
28 | GCGGCTTA | -0.0127
29 | AATCGGTA | -0.0123
30 | CTTGTTCC | 0.207
31 | GCTACCAC | -0.16
32 | CATAAAGG | -0.0331
33 | CCGGCACC | 0.369
34 | CCGGTTCG | 0.217
35 | CAATCCGA | 0.271
36 | AGTCGGAA | 0.414
37 | CCCTCCGG | 0.265
38 | ACAATAGT | -0.0518
39 | GTGCGACA | -0.0394
40 | TGAACGAA | -0.195
41 | AATAGCGT | 0.0358
42 | CGATTGCG | 0.202
43 | CAAAGAGC | -0.0254
44 | CATTTCCG | 0.411
45 | CACGGGCC | 0.196
46 | AGATAGGC | -0.16
47 | GCGTGGAA | 0.0102
48 | AGCCCGGG | 0.383
49 | ATGACCCA | -0.0734
50 | TGCATAAA | -0.00866
51 | CCGGATAA | 0.396
52 | ACTTCCCG | 0.291

Row | Sequence | PBM E-score
53 | TCAACACA | -0.0355
54 | GGGGAATA | 0.121
55 | ACACCGAC | 0.0164
56 | GGGAATTA | 0.118
57 | CGGGGAAA | 0.246
58 | AATCCCGG | 0.407
59 | ATCACCCC | 0.0523
60 | CGAACGGC | 0.177
61 | CGGGGGAA | 0.276
62 | GATAGTGC | -0.0798
63 | CAGGAACC | -0.124
64 | GGACGGCC | 0.188
65 | CCGGAAAC | 0.447
66 | ATTTTGGC | 0.16
67 | AATCCGGA | 0.455
68 | ACCGGCAC | 0.192
69 | CGGAAGAC | 0.393
70 | CTTCGACC | 0.054
71 | AGGAGGCA | -0.127
72 | ACTCTATG | 0.0265
73 | CTAGGGAG | -0.205
74 | CAGCTTAC | -0.193
75 | GGTCCGCA | 0.28
76 | TGCCGGAA | 0.454
77 | ACATATCT | 0.0252
78 | ACGGGTTC | 0.202

Row | Sequence | PBM E-score
79 | ACGGACGA | 0.304
80 | CGTAACAC | -0.0629
81 | ATCGCCGG | 0.373
82 | CACCCGCG | 0.42
83 | TTACCGAA | 0.105
84 | GACGCCTA | -0.228
85 | ATCGGGGG | 0.0408
86 | TAAGCCCA | -0.113
87 | ACTTTCAG | -0.184
88 | GATCGGGA | 0.171
89 | GGGGATAA | 0.0548
90 | GACGCGGC | 0.0937
91 | ATTATCCA | 0.0658
92 | TACCGATA | 0.0617
93 | GCCCGGGC | 0.427
94 | TACGGGCA | 0.00013
95 | TCAAGGAA | -0.0766
96 | GGTTCTGA | -0.109
97 | CCGGGAGC | 0.306
98 | AGAGGATG | 0.0386
99 | GTCCGTAA | 0.191
100 | ACACTTCC | 0.184
101 | AGCTCGGA | 0.316
102 | CTATCAGC | -0.156
103 | CTAAGATC | -0.0406
104 | GCTCCGCA | 0.178

Row | Sequence | PBM E-score
105 | CGGACGGC | 0.244
106 | CGGCGGAC | 0.289
107 | CCGGACAC | 0.366
108 | ACGCGGTA | 0.0327
109 | AGGAAACG | -0.0809
110 | GAGACTCA | -0.204
111 | CTGATGCA | 0.0307
112 | CACTTAGA | -0.119
113 | AAGGAACC | 0.217
114 | CTCGCAAA | -0.131
115 | CGGGAATA | 0.331
116 | CCACAGCG | -0.0122
117 | ACTCAGCC | -0.146
118 | ACGGGCAC | 0.025
119 | AACACGGC | 0.154
120 | CGGACCCG | 0.392
121 | ACGCGGGC | 0.17
122 | ATGGTTCA | 0.0467
123 | ATCCTGGG | -0.104
124 | CCCATGGA | -0.0126
125 | AATACCCC | 0.188
126 | ATTCCAGC | 0.0377
127 | CGCTATCC | 0.158
128 | CCCGGCAA | 0.286
129 | GCCGGAGC | 0.236
130 | CGCCGGGA | 0.382

Row | Sequence | PBM E-score
131 | CGCGGCTC | 0.344
132 | CCCTAATA | -0.113
133 | CCCAAACA | -0.0368
134 | GAATAGGA | 0.0694
135 | CCACGGAC | 0.34
136 | TAAACCAA | -0.263
137 | AAGCCCGG | 0.379
138 | ATGACGGC | 0.141
139 | CATGGAAC | -0.0483
140 | GACAAACC | -0.0403
141 | CGGAACGA | 0.464
142 | CTTCCGTC | 0.403
143 | TTAGCGAA | 0.0125
144 | CCGGGTTC | 0.411
145 | AAAGCTCA | -0.213
146 | CGTGCGCA | -0.111
147 | CATCCGAA | 0.282
148 | CAGAACCG | 0.116
149 | ACGGTGAA | -0.0181
150 | ACGGACCA | 0.359
151 | TATCCGCA | 0.335
152 | CCGGATAG | 0.347
153 | GGCGGACC | 0.357
154 | GGGGGAAC | -0.165
155 | CGGGAACC | 0.312
156 | ACCTCGGC | 0.307

Row | Sequence | PBM E-score
157 | AGCCCTCA | -0.248
158 | CAGAAACG | 0.0256
159 | ATCACGGA | 0.391
160 | CCCCCGAA | -0.0602
161 | CTAAGAAC | 0.165
162 | GTGCTTCA | -0.0273
163 | AACACGGG | 0.116
164 | TCCGCGCA | 0.397
165 | GATTCCCA | 0.0551
166 | AAACTTAG | -0.216
167 | CGGAATGA | 0.435
168 | ACCGGGGG | 0.0642
169 | CCTCCAGG | -0.269
170 | GTCGCGAC | 0.38
171 | ACGCGCGC | 0.238
172 | AACGGTAT | -0.0131
173 | GACACGGA | 0.393
174 | GTCGGAGA | 0.173
175 | ATTTCCGG | 0.456
176 | AACTTCCA | 0.0852
